# Results taken from PubChem BioAssay (NCATS).
# Inconclusive results are not listed. Where a call stands in place of a potency, no number is given. Calls of active or inactive are those of the source. Calls follow the shape of the dose curve; as a rule, active = well fitted curve in the direction sought with a large enough effect; inconclusive = small, poorly fitted or top-dose-only effect, or another doubt; inactive = no such curve, though single readings can be large; an effect the other way counts as inactive or inconclusive.
# Legend:
# [1] = qHTS to identify inhibitors of the type 1 interferon - major histocompatibility complex class I in skeletal muscle: primary screen against the NCATS LOPAC collection (AID 1347405);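 also: lytic HiBiT luminescence reporting HLA-B protein level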; also: potency is read from the fitted curve at half-maximal effect
# Method in brief: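 Luminescence from HiBiT fused to endogenous HLA-B in CRISPR-engineered human myoblasts served as the read-out. Cells received 4.0 ng/ml IFN-beta plus compound (seven concentrations, 1:4.3 steps, highest 46 uM final) for 24 hrs before lytic detection.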
# [2] = qHTS for Activators of p53 Stress Response Pathway screened against the NCATS CANVASS Library (AID 1347388)
# Method in brief: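 p53RE-bla HCT-116 cells (4000/well) were pre-incubated for 5 h, then treated with compound (11 points) for 16 h at 37C. After 2 h with CCF4, the 460/530 nm ratio gave reporter activation; CellTiter-Glo measured viability.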
# [3] = qHTS assay for small molecule disruptors of mitochondrial membrane potential screened against the NCATS CANVASS Library (AID 1347389); also: nearly all actives have a fitted effect of over 60% in size; also: potency is read from the fitted curve at half-maximal effect
# Method in brief: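 HepG2, 2,000 cells/well, attached overnight; compound 1 hr, 37C, 5% CO2; Mito-MPS dye 30 min, 37C; fluorescence 535 nm (monomer) and 590 nm (aggregate); decreased 590/535 ratio = depolarization.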
# [4] = qHTS for activators of dead-cell proteases activity screened against the NCATS CANVASS Library (AID 1347392);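 also: luminescence from protease leaking out of membrane-damaged cells cleaving impermeant substrate; rising signal means more cytotoxicity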
# Method in brief: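 HepG2 cells, 2000/well, attached 18 h at 37C, then exposed to compounds (11-point qHTS) for 5 h. Dead-cell protease release read as luminescence from cell-impermeant AAF-aminoluciferin substrate after 15 min at room temperature.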
# [5] = qHTS for inhibitors of ER calcium dysfunction: SERCaMP assay screened against the NCATS CANVASS Library (AID 1347393); also: nearly all actives have a fitted effect of over 40% in size; also: potency is read from the fitted curve at half-maximal effect
# Method in brief: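 SH-SY5Y GLuc-SERCaMP, 1000 cells/well, 4 h attach; cpd 16 h, 37C/5% CO2; thapsigargin (added as 6x 600 nM) 4 h; coelenterazine; luminescence. Reduced reporter release = ER Ca stabilization.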
# [6] = Vero-766 cells viability qHTS against the NCATS CANVASS Library: Counterscreen for Zika virus inhibition assay (AID 1347394); also: nearly all actives have a fitted effect of over 60% in size; also: potency is read from the fitted curve at half-maximal effect
# Method in brief: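 This cytotoxicity counterscreen uses African green monkey Vero 766 cells in the absence of Zika virus. Compounds are incubated with cells for 72 h, and ATP-based luminescence reports viability.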
# [7] = qHTS for inhibitors of Wild type Zika virus screened against the NCATS CANVASS Library (AID 1347396);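 also: ATP luminescence of surviving cells so rescue from viral cell killing; series mostly up to about 46 µM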
# Method in brief: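 Protection against wild-type Zika cytopathic effect is measured in African green monkey Vero 766 cells exposed to an 11-point compound series. Surviving cells are quantified by CellTiter Glo luminescence after 72 h.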
# [8] = Viability qHTS for inhibitors of the SERCaMP assay screened against the NCATS CANVASS Library (AID 1347400); also: nearly all actives have a fitted effect of over 70% in size; also: potency is read from the fitted curve at half-maximal effect
# Method in brief: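 SH-SY5Y SERCaMP MJH297 cells, 1000/well; 4 h settle, 37C/5% CO2; pin-transferred cpds; 48 h; CellTiter-Glo lum. Pos ctrl bortezomib 0.0001 - 4.6 uM.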
# [9] = Redox Reaction Profiling qHTS: Assay Interference Panel against the NCATS CANVASS Library (AID 1347401)
# Method in brief: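 Compounds in 11-point series incubated with 5 uM resazurin and 200 uM DTT in 50 mM HEPES pH 7.3, 50 mM NaCl. Resorufin fluorescence (Ex 525/Em 598) read before and after 15 min in the dark.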
smiles,measurement,setting,value
O=C(Nc1ccncc1)c1cc([N+](=O)[O-])ccc1Cl,Potency,[1],15.8 µM (active)
Nc1nc(SCc2ccc([N+](=O)[O-])cc2)c2ncn([C@@H]3O[C@H](CO)[C@@H](O)[C@H]3O)c2n1,Potency,[1],inactive
CN[C@H](CC(C)C)C(=O)N[C@H]1C(=O)N[C@@H](CC(N)=O)C(=O)N[C@H]2C(=O)N[C@H]3C(=O)N[C@H](C(=O)N[C@H](C(=O)O)c4cc(O)cc(O)c4-c4cc3ccc4O)[C@H](O)c3ccc(c(Cl)c3)Oc3cc2cc(c3O[C@@H]2O[C@H](CO)[C@@H](O)[C@H](O)[C@H]2O[C@H]2C[C@](C)(N)[C@H](O)[C@H](C)O2)Oc2ccc(cc2Cl)[C@H]1O,Potency,[1],inactive
C=CC(N)CCC(=O)O (stereo not given),Potency,[1],inactive
O=C(O)CCCC[C@@H]1CCSS1,Potency,[1],inactive
CN1C2CC(OC(=O)[C@H](CO)c3ccccc3)CC1C1OC12 (stereo not given in full),Potency,[1],inactive
NO,Potency,[1],inactive
CCCN(CC1CC1)c1nc(C)nc(Nc2c(Cl)cc(Cl)cc2Cl)c1Cl,Potency,[1],inactive
CCN(CC)c1ncnc2c1ncn2[C@@H]1O[C@H](COP(=O)(O)OP(=O)(O)C(Br)(Br)P(=O)(O)O)[C@@H](O)[C@H]1O,Potency,[1],inactive
O=c1[nH]c2cc([N+](=O)[O-])c([N+](=O)[O-])cc2[nH]c1=O,Potency,[1],inactive
O=C1NC(O)=NC1(c1ccccc1)c1ccccc1,Potency,[1],inactive
CCCCC#Cc1nc(NC)c2ncn([C@@H]3O[C@H](CO)[C@@H](O)[C@H]3O)c2n1,Potency,[1],inactive
C[N+]1(C)C2CC(OC(=O)[C@H](CO)c3ccccc3)CC1C1OC12 (stereo not given in full),Potency,[1],inactive
N=c1ccn2c(n1)O[C@H]1[C@H](O)[C@@H](CO)O[C@H]12,Potency,[1],inactive
O=C1NCc2c1c1c3ccccc3[nH]c1c1[nH]c3ccccc3c21,Potency,[1],7.94 µM (active)
COc1cc(SC)ccc1C(=O)N1CCC(Cc2ccccc2)CC1,Potency,[1],inactive
Clc1ccc(N2CCN(Cc3cc4ccccn4n3)CC2)cc1,Potency,[1],inactive
Nc1nc(Nc2ccccc2)nc2c1ncn2[C@@H]1O[C@H](CO)[C@@H](O)[C@H]1O,Potency,[1],inactive
COc1cccc(C(=O)NCCN2CCN(c3ccc(Cl)cc3)CC2)c1,Potency,[1],inactive
CCOC(=O)C1=C(C)NC(C)=C(C(=O)OCC)C1c1c(F)c(F)c(F)c(F)c1F,Potency,[1],20 µM (active)
Cc1cc(NC2CCCCC2)nc(-n2nc(C)cc2C)n1,Potency,[1],inactive
COCCOc1cc2nc[nH]c(=O)c2cc1OCCOC,Potency,[1],inactive
Nc1nc(Cl)nc2c1ncn2[C@@H]1O[C@H](CO)[C@@H](O)[C@H]1O,Potency,[1],inactive
CN1CCc2ccccc2Cc2[nH]c3ccccc3c2CC1,Potency,[1],inactive
O=C(O)c1cc(O)c(O)c(O)c1,outcome,[2],inactive
same,Potency,[3],inactive
same,outcome,[4],inactive
same,Potency,[5],inactive
same,Potency,[6],inactive
same,outcome,[7],inactive
same,Potency,[8],inactive
same,outcome,[9],inactive
CC[C@H]1OC(=O)[C@H](C)C(O[C@H]2C[C@@](C)(OC)[C@@H](O)[C@H](C)O2)[C@H](C)[C@@H](OC2O[C@H](C)C[C@H](N(C)C)[C@H]2O)[C@](C)(O)C[C@@H](C)CN(C)[C@H](C)[C@@H](O)[C@]1(C)O (stereo not given in full),Potency,[1],inactive
O=c1cc(-c2ccccc2)oc2c(O)c(O)ccc12,outcome,[2],inactive
same,Potency,[3],18.6 µM (active)
same,outcome,[4],inactive
same,Potency,[5],38.4 µM (active)
same,Potency,[6],23.4 µM (active)
same,Potency,[8],34 µM (active)
same,outcome,[9],inactive
same,Potency,[1],inactive
Fc1cccc(/C=N/N=C/c2cccc(F)c2)c1,Potency,[1],inactive
CCN1/C(=C/C(C)=O)Sc2ccc(OC)cc21,Potency,[1],inactive
CC(C)(C=O)Cc1cc(C(C)(C)C)c(O)c(C(C)(C)C)c1,Potency,[1],inactive
CO/N=C(\C(=O)N[C@@H]1C(=O)N2C(C(=O)O)=C(COC(C)=O)CS[C@H]12)c1csc(N)n1,Potency,[1],inactive
Oc1cc(O)cc(/C=C/c2ccc(O)c(O)c2)c1,Potency,[1],inactive
Cc1ccc(O)c(N=Nc2ccccc2)n1,Potency,[1],inactive
OCC1O[C@H](O)C(Cl)C(O)C1O (stereo not given in full),Potency,[1],inactive
N#C/C(=C\c1ccc(O)c(O)c1)C(=O)c1ccc(O)c(O)c1,Potency,[1],inactive
Oc1ccc(C2CNCc3sccc32)cc1O (stereo not given),Potency,[1],inactive
